We go through eight molecules from PubChem BioAssay (NCI).

Common to all, as to test: NCI-60 one-dose screen, 48 h (100 = growth as untreated, 0 = no growth, -100 = all killed)
Experiment [1] deals with SK-MEL-2 melanoma. The conditions noted are these: 10 µM unless noted.
The test system of experiment [2] is EKVX NSCLC. The conditions noted are these: 10 µM unless noted.
Experiment [3] concerns SN12C renal. Conditions: 10 µM unless noted.
Experiment [4] concerns UO-31 renal. The conditions noted are these: 10 µM unless noted.
The subject of experiment [5] is TK-10 renal. Conditions: 10 µM unless noted.
The subject of experiment [6] is ACHN renal. The conditions noted are these: 10 µM unless noted.
For experiment [7], the system named is CAKI-1 renal. Conditions: 10 µM unless noted.
For experiment [8], the system named is CCRF-CEM leukemia. Conditions: 10 µM unless noted.
Experiment [9] deals with MOLT-4 leukemia. The conditions noted are these: 10 µM unless noted.
Experiment [10] deals with SR leukemia. The conditions noted are these: 10 µM unless noted.
For experiment [11], the system named is RPMI-8226 leukemia. Conditions: 10 µM unless noted.
The test system of experiment [12] is OVCAR-8 ovarian. Conditions: 10 µM unless noted.
For experiment [13], the system named is OVCAR-5 ovarian. The conditions noted are these: 10 µM unless noted.
The test system of experiment [14] is OVCAR-4 ovarian. The conditions noted are these: 10 µM unless noted.
The subject of experiment [15] is SK-OV-3 ovarian. The conditions noted are these: 10 µM unless noted.
In experiment [16] the test system is OVCAR-3 ovarian. The conditions noted are these: 10 µM unless noted.
Experiment [17] has as its system NCI/ADR-RES ovarian. Conditions: 10 µM unless noted.
Experiment [18] concerns A498 renal. Conditions: 10 µM unless noted.
The test system of experiment [19] is IGROV1 ovarian. Conditions: 10 µM unless noted.
Experiment [20] concerns HS 578T breast. The conditions noted are these: 10 µM.

The panel holds about 83,000 compounds, 20% with a hit somewhere; the sample as a whole holds those more often.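 Plates (96-well) were seeded with cells, treated with compound at one concentration, and incubated for 48 hours before percent growth was determined.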 Values without a mark were called inactive. Calls of active or inactive are those of the source. The calls were made as follows: active = growth percent below 10; inactive = the rest.

Consider `COc1ccc(C2C3CCc4ccccc4C3=NN2C(=O)c2cc(OC)c(OC)c(OC)c2)cc1O` (stereo unspecified), for which the growth was 75.4% in experiment [1]; 89.6% in experiment [2]; 114% in experiment [3]; 79.9% in [4]; 101% in [5]; 98.1% in experiment [6]. Further, the growth in [7] was 101%; in experiment [8] it was 88.9%; in experiment [9], 90.5%; in experiment [10], 64.2%; in experiment [11] it was 45.7%; in [12], 99.4%. The growth is 101% in experiment [13]; 103% in [14]; 88% in experiment [15]; 109% in [16]; 102% in experiment [17].
As for `O=C1C=CC(=O)N1c1cccc(N2C(=O)C=CC2=O)c1`, the growth in [1] is 111%; in experiment [2], 95.6%; in experiment [3], 106%; in experiment [4], 28.4%; in experiment [5], 33.1%; in experiment [6], -26% (active). Moreover, the growth in experiment [7] is 37.3%; in experiment [18], 111%; in experiment [8], -22.3% (active); in [9] it was 103%; in [11], 91.7%; in experiment [12] it was 106%. Also, the growth in [13] is 102%; in [14], 98.1%; in [15] it was 111%; in experiment [19], 111%; in experiment [16], 66.4%; in [17] it was 110%.
Consider `C[C@@H](C[C@H](CC1CC1)c1ccccc1)c1ccc2ccccc2c1`, for which the growth in experiment [1] was 109%; in [2] it was 101%; in experiment [3], 103%; in [4] it was 90.1%; in experiment [5], 105%; in experiment [6] it was 106%. The growth in experiment [7] was 92.9%; in experiment [8], 96.4%; in experiment [9] it was 105%; in [10] it was 106%; in experiment [11], 98.8%; in experiment [12] it was 106%. Further, the growth in [13] was 107%; in experiment [14], 96.1%; in experiment [15], 117%; in experiment [19], 101%; in experiment [16], 113%; in experiment [20], 108%. The growth in [17] was 105%.
Take `Fc1ccc2nc(-c3ccc(-c4noc(-c5ccc(Cl)cc5)n4)cc3)[nH]c2c1`: the growth in experiment [1] is 105%; in experiment [2], 107%; in experiment [3], 110%; in experiment [4], 83.9%; in experiment [5], 115%; in [6], 110%. The growth in [7] was 102%; in [18], 81%; in [9], 89.8%; in experiment [10], 95.6%; in experiment [11], 106%; in experiment [12], 108%. The growth in experiment [13] was 113%; in [14], 114%; in experiment [15], 113%; in experiment [19], 115%; in experiment [16] it was 105%; in experiment [20], 108%. Moreover, the growth in experiment [17] is 100%.
For `CC(C)c1[nH]ncc1-c1nc2ccc3[nH]ncc3c2c2c1CCCC2`, the growth was 68.6% in [1]; 13.5% in experiment [2]; 35.2% in experiment [3]; 12.3% in experiment [4]; 22.7% in experiment [5]; 16.8% in [6]. Further, the growth in experiment [7] was 17.6%; in experiment [8] it was 28.8%; in experiment [9] it was 9.07% (active); in experiment [10], 6.47% (active); in experiment [11], 33.9%; in experiment [12], 37.2%. Besides, the growth in experiment [13] is 48.7%; in [14] it was 75.8%; in experiment [15], 16.5%; in experiment [19] it was 21.9%; in experiment [16], 46.8%; in [20] it was -1.07% (active). In experiment [17], the growth is 66.1%.
Turning to `CCCCn1c(-c2ccc(F)cc2)nc2cc(OC)c(OC)cc2c1=O`, the growth was 176% in experiment [1]; 105% in experiment [2]; 91.3% in [3]; 82.2% in experiment [4]; 75.1% in [5]; 101% in experiment [6]. In addition, the growth in experiment [18] is 95.7%; in experiment [8] it was -46% (active); in [9], 51.1%; in [10], 34.4%; in experiment [11] it was 40.2%; in experiment [12] it was 109%. Also, the growth was 108% in experiment [13]; 112% in experiment [14]; 120% in experiment [15]; 79.4% in experiment [19]; 106% in experiment [16]; 101% in experiment [20]. Also, the growth in experiment [17] is 93.9%.
On to `CN1CCN(c2ccc(N3Cc4ccccc4OC4=C3C(=O)c3c(O)ccc(O)c3C4=O)cn2)CC1`, for which the growth in [1] is -36.8% (active); in experiment [2], -1.22% (active); in [3], -62% (active); in experiment [4], -99.5% (active); in [5], -98.7% (active); in experiment [6] it was -100% (active). Moreover, the growth in [18] is -20.7% (active); in experiment [8], -12.7% (active); in [9], -17.8% (active); in experiment [11], -7.62% (active); in [12], 2.15% (active); in [13], -32.5% (active). In addition, the growth in [14] was -97.2% (active); in experiment [15], 26%; in experiment [19], -59.3% (active); in experiment [16] it was -99.6% (active); in experiment [20] it was 23.5%; in experiment [17], 5.09% (active).
On to `CC(C)(C)NC(=O)C(OC(=O)C1CCc2cc(F)ccc2O1)c1ccccc1Cl` (stereo unspecified), for which the growth in [1] is 102%; in experiment [2], 96%; in experiment [3] it was 101%; in [4], 72.4%; in [5], 99%; in experiment [6] it was 99%. Moreover, the growth in [18] was 90.7%; in experiment [8] it was 92.5%; in experiment [9] it was 94.6%; in experiment [10], 98.4%; in experiment [11], 99%; in experiment [12], 98.3%. Besides, the growth is 96.6% in [13]; 94.9% in [14]; 102% in experiment [15]; 92.8% in experiment [19]; 95.5% in [17].
